# Experimental data taken from PubChem BioAssay (NCATS).
# Records with an inconclusive call do not appear. Where a call stands in place of a potency, no number is given. Values without a mark were called inactive. Calls of active or inactive are those of the source. Calls come from the whole dose curve; as a rule, active = well fitted inhibition curve with a large enough effect; inconclusive = small, poorly fitted or top-dose-only effect; inactive = flat fitted curve, though single readings scatter.
# Experiments:
# PC49 = experiment: qHTS profiling for inhibitors of Plasmodium falciparum proliferation (AID 504749); note: potency is the fitted concentration of half-maximal effect; conditions: P. falciparum in erythrocytes, SYBR Green DNA, 72 h; series mostly up to 28.7 µM
# How it was run: (§1)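 P. falciparum-infected erythrocytes (0.3% parasitemia, 2.5% hematocrit) incubated with compound 72 h at 37 C, 5% CO2. Parasite DNA detected by SYBR Green after lysis, overnight at room temperature; normalised to 0.29 uM artemisinin and DMSO.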
# SC27B = experiment: as above; conditions: P. falciparum in erythrocytes, SYBR Green DNA, 72 h; series mostly up to 28.7 µM
# How it was run: as §1
# TAB109 = experiment: as above; conditions: P. falciparum in erythrocytes, SYBR Green DNA, 72 h; series mostly up to 28.7 µM
# How it was run: as §1
# TAB113 = experiment: as above; conditions: P. falciparum in erythrocytes, SYBR Green DNA, 72 h; series mostly up to 28.7 µM
# How it was run: as §1
# TAB165 = experiment: as above; conditions: P. falciparum in erythrocytes, SYBR Green DNA, 72 h; series mostly up to 28.7 µM
# How it was run: as §1
# W2 = experiment: as above; conditions: P. falciparum in erythrocytes, SYBR Green DNA, 72 h; series mostly up to 28.7 µM
# How it was run: as §1
# KB-3-1 = experiment: Cytotoxic Profiling of Annotated Libraries Using Quantitative High-Throughput Screening (AID 1296008); conditions: Five cell lines viability, CellTiter-Glo ATP luminescence, 48-72 h; max response: stronger effect = lower value; note: potency is the fitted concentration of half-maximal effect
# How it was run: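 Cells exposed to compounds for 48 or 72 hr at 37 degrees Celsius. Viability read as ATP-coupled luminescence with CellTiter-Glo after 10 min at room temperature.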
# PC26 = experiment: qHTS profiling for inhibitors of Plasmodium falciparum proliferation (AID 504749); note: potency is the fitted concentration of half-maximal effect; conditions: P. falciparum in erythrocytes, SYBR Green DNA, 72 h; series mostly up to 28.7 µM
# How it was run: as §1
# MCC-13 = experiment: qHTS assay to identify novel small-molecules to repurpose for Merkel cell carcinoma treatment (AID 1296009); conditions: MCC and control cell lines, CellTiter-Glo viability, 72 h; series mostly up to 46 µM
# How it was run: (§2)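 Cells were treated for 72 hr at 37 degree celsius with compounds in 8- or 11-point dose response. Viability was read by CellTiter-Glo luminescence, normalized to no-cell (cytotoxicity) and DMSO controls.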
# MCC-26 = experiment: as above; conditions: MCC and control cell lines, CellTiter-Glo viability, 72 h; series mostly up to 46 µM
# How it was run: as §2
# MKL-1 = experiment: as above; conditions: MCC and control cell lines, CellTiter-Glo viability, 72 h; series mostly up to 46 µM
# How it was run: as §2
# MKL-2 = experiment: as above; conditions: MCC and control cell lines, CellTiter-Glo viability, 72 h; series mostly up to 46 µM
# How it was run: as §2
# UISO = experiment: as above; conditions: MCC and control cell lines, CellTiter-Glo viability, 72 h; series mostly up to 46 µM
# How it was run: as §2
# Note: nearly all actives have a fitted effect of over 60% in size.
structure (smiles),measurement,setting,value
O=C1N=C2SCCN2C(=O)C1Cc1ccc(Cl)cc1 (stereo not given),Potency,PC49,inactive
same,Potency,SC27B,inactive
same,Potency,TAB109,inactive
same,Potency,TAB113,inactive
same,Potency,TAB165,inactive
same,Potency,W2,inactive
same,max response,KB-3-1,-9%
O=C(OC1C[C@@H]2CC3C[C@H](C1)N2CC3=O)c1c[nH]c2ccccc12 (stereo not given in full),Potency,SC27B,inactive
same,Potency,TAB113,inactive
same,max response,KB-3-1,-14.8%
CCOc1cc(-c2nccc3cc(OC)c(OC)cc23)cc(OCC)c1OCC,Potency,TAB109,inactive
same,Potency,W2,15.1 µM (active)
same,max response,KB-3-1,-26.3%
Cc1cc(-c2ccc(N=Nc3c(S(=O)(=O)O)cc4cc(S(=O)(=O)O)cc(N)c4c3O)c(C)c2)ccc1N=Nc1c(S(=O)(=O)O)cc2cc(S(=O)(=O)O)cc(N)c2c1O,Potency,PC49,inactive
same,Potency,SC27B,inactive
same,Potency,TAB113,inactive
same,Potency,TAB165,12.6 µM (active)
same,Potency,W2,inactive
same,Potency,KB-3-1,9.2 µM (active)
CCCCCCCCCCCCCCCCOCCOCCOCCOCCOCCOCCOCCOCCOCCOCCOCCOCCOCCOCCOCCOCCOCCOCCOCCOCCO,Potency,PC49,12.6 µM (active)
same,Potency,TAB109,12.6 µM (active)
same,Potency,TAB165,14.1 µM (active)
same,Potency,W2,6.75 µM (active)
same,max response,KB-3-1,-16.1%
CO[C@H]1C[C@@H]2CC[C@@H](C)[C@@](O)(O2)C(=O)C(=O)N2CCCC[C@H]2C(=O)O[C@H]([C@H](C)C[C@@H]2CC[C@@H](OC(=O)C(C)(CO)CO)[C@H](OC)C2)CC(=O)[C@H](C)/C=C(\C)[C@@H](O)[C@@H](OC)C(=O)[C@H](C)C[C@H](C)/C=C/C=C/C=C/1C,Potency,PC26,inactive
same,Potency,PC49,inactive
same,Potency,SC27B,inactive
same,Potency,TAB109,inactive
same,Potency,TAB113,inactive
same,Potency,TAB165,inactive
same,Potency,W2,inactive
CCN(CC)CCC(=O)N1c2ccccc2Sc2ccc(C(F)(F)F)cc21,Potency,PC49,inactive
same,Potency,SC27B,inactive
same,Potency,TAB113,inactive
same,Potency,TAB165,inactive
same,Potency,W2,5.36 µM (active)
same,max response,KB-3-1,2.13%
Cc1cc2nc3c(=O)[nH]c(=O)nc-3n(C[C@H](O)[C@H](O)[C@H](O)COP(=O)(O)OP(=O)(O)OC[C@H]3O[C@@H](n4cnc5c(N)ncnc54)[C@H](O)[C@@H]3O)c2cc1C,Potency,PC49,inactive
same,Potency,SC27B,inactive
same,Potency,TAB109,inactive
same,Potency,TAB113,inactive
same,Potency,TAB165,inactive
same,Potency,W2,inactive
same,max response,KB-3-1,-11%
O=C(O)CCC(=O)c1ccc(-c2ccccc2)cc1,Potency,PC26,inactive
same,Potency,PC49,inactive
same,Potency,SC27B,inactive
same,Potency,TAB109,inactive
same,Potency,TAB113,inactive
same,Potency,TAB165,inactive
same,Potency,W2,inactive
same,outcome,MCC-13,inactive
same,outcome,MCC-26,inactive
same,outcome,MKL-1,inactive
same,outcome,MKL-2,inactive
same,outcome,UISO,inactive
O=C(c1cc2ccccc2o1)N1CCN(Cc2ccccc2)CC1,Potency,PC49,inactive
same,Potency,TAB109,8.91 µM (active)
same,Potency,TAB165,11.2 µM (active)
same,max response,KB-3-1,-3.18%
N#Cc1ccc2c(c1)N(CCCN1CCC(O)CC1)c1ccccc1S2,Potency,PC49,inactive
same,Potency,W2,4.26 µM (active)
same,max response,KB-3-1,1.4%
CN1C(C(=O)Nc2ccccn2)C(=O)c2sc(Cl)cc2S1(=O)=O (stereo not given),Potency,PC49,inactive
same,Potency,SC27B,inactive
same,Potency,TAB109,inactive
same,Potency,TAB113,inactive
same,Potency,TAB165,inactive
same,Potency,W2,inactive
same,max response,KB-3-1,5.88%
CN(C)C(=O)CCSC(SCCC(=O)O)c1cccc(/C=C/c2ccc3ccc(Cl)cc3n2)c1 (stereo not given),Potency,PC49,inactive
same,Potency,W2,7.57 µM (active)
same,max response,KB-3-1,-15.2%
NC(N)=O,Potency,PC26,inactive
same,Potency,PC49,inactive
same,Potency,SC27B,inactive
same,Potency,TAB109,inactive
same,Potency,TAB113,inactive
same,Potency,TAB165,inactive
same,Potency,W2,inactive
CC(CN(C)C)CN1c2ccccc2Sc2ccc(C(F)(F)F)cc21 (stereo not given),Potency,TAB165,12.6 µM (active)
same,Potency,W2,0.426 µM (active)
same,max response,KB-3-1,-6.33%
CC(C)C1=CC2=CC[C@@H]3[C@](C)(CCC[C@@]3(C)C(=O)O)[C@H]2CC1,Potency,PC49,inactive
same,Potency,SC27B,inactive
same,Potency,TAB109,inactive
same,Potency,TAB113,inactive
same,Potency,TAB165,inactive
same,Potency,W2,inactive
same,max response,KB-3-1,-11.9%
